Laboratory results from PubChem BioAssay (NCI).
Compounds without any hit were thinned out: in the full panel of roughly 83,000, 20% have a hit.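 Results are percent growth after 48 hours of single-concentration exposure. 100 means growth as in untreated cells, lower positive values show inhibition; negative values down to -100 show cell death.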 Values without a mark were called inactive. Calls of active or inactive are those of the source. How the source made its calls: active means growth percent below 10; inactive means the rest.

Test system: RXF 393 renal
Test: NCI-60 one-dose screen, 48 h (100 = growth as untreated, 0 = no growth, -100 = all killed)
Conditions: 10 µM unless noted

SMILES	growth
COc1cc(/C=C\c2cc(OC)c(OC)c(OC)c2)cc(N/C=C\C(=O)c2cc(OC)c(OC)c(OC)c2)c1OC	17.4%
N#C[S-].[Au+].c1ccc(CN2[CH-]N(Cc3ccccc3)C(c3ccccc3)=C2c2ccccc2)cc1	3.56% (active)
O=[N+]([O-])c1ccc(OP(=O)(CCl)N(CCCl)CCCl)cc1 (stereo not drawn)	101%
O=C1CC2(CC3(Cl)C(Cl)=C(Cl)C2(Cl)C3(Cl)Cl)C(=O)O1 (stereo not drawn)	107%
COc1cc2c(cc1OCCCCCn1c(-c3ccco3)nc3ccccc31)N=C[C@@H]1CCCN1C2=O	-40.4% (active)
O=C(O)c1ccc([S-])cc1.[Au+].c1ccc(CN2[CH-]N(Cc3ccccc3)C(c3ccccc3)=C2c2ccccc2)cc1	-88.9% (active)
N#C[Se]Cc1cc(-c2ccccc2)n(-c2ccc(S(N)(=O)=O)cc2)n1	-3.45% (active)
COc1cc2c(cc1OCCCCn1c(-c3cccs3)nc3ccccc31)N=C[C@@H]1CCCN1C2=O	-60.4% (active)
COc1ccc(/C=C\c2cc(OC)c(OC)c(OC)c2)cc1OCC(=O)Nc1nc2ccc(F)cc2s1	9.41% (active)
O=C(Nc1ccc([N+](=O)[O-])cc1)C(Cl)(Cl)Cl	116%
C[CH2][Sn]([Cl])([Cl])[CH2]C.Oc1ccccc1C=NCCN=Cc1ccccc1O	118%
C[N+]12CN3CN(CN(C3)C1)C2	111%
C[C@]12CC[C@@H]3c4ccc(Oc5nc(N6CC6)nc(N6CC6)n5)cc4CC[C@H]3[C@@H]1CCC2=O	-6.13% (active)
c1ccc(COc2ccc3[nH]cc(CCN(Cc4ccccc4)Cc4ccccc4)c3c2)cc1	91.2%
[Au+].[N-]=C=O.c1ccc(CN2[CH-]N(Cc3ccccc3)C(c3ccccc3)=C2c2ccccc2)cc1	83%
CC1=C(CCCNS(C)(=O)=O)C2=C(C)C3(CC3)[C@@](C)(O)C(=O)C2=C1	-75.6% (active)
C[C@]12CC[C@H]3[C@@H](CC[C@]4(O)C[C@@H](O[C@@H]5O[C@H](CO)[C@@H](O[C@@H]6OC[C@@H](O)[C@H](O)[C@H]6O)[C@H](O)[C@H]5O)CC[C@]34C=O)[C@@]1(O)CC[C@@H]2C1=CC(=O)OC1	-19.4% (active)
CN1C(=O)N[C@H]2[C@@H]3NC(=O)c4ccc(Br)n4[C@@H]3C[C@]21O	-27.5% (active)
COC1OC(CO)C(O)C(O)[CH]1[Hg][O]C(C)=O (stereo not drawn)	110%

SMILES	growth
OCc1ccc2c(c1)OCO2	103%
Nc1nnnc2nc[nH]c12	11.6%
CC1CCCC(C[N+](C)(C)C)C1=O (stereo not drawn)	112%
CNC(=O)Oc1cccc(C(F)(F)F)c1	146%
COc1cc2c(cc1OCCCn1c(-c3ccccn3)nc3ccccc31)N=C[C@@H]1CCCN1C2=O	-11.8% (active)
CCCCCCCOC(C(=O)OCCN(CC)CC)(c1ccccc1)c1ccccc1	92.4%
CC(=O)OCC1O[C@@H]([S-])C(OC(C)=O)[C@H](OC(C)=O)[C@@H]1OC(C)=O.[Au+].c1ccc(CN2[CH-]N(Cc3ccccc3)C(c3ccccc3)=C2c2ccccc2)cc1	-52.3% (active)
COc1ccc(C(=O)c2sc3nc4c(cc3c2N)N2CCC4CC2)cc1OC	85.6%
CC(CC1CCCCC1)NCc1ccccc1 (stereo not drawn)	99.6%
COc1ccc(/C=C\c2cc(OC)c(OC)c(OC)c2)cc1OCC(=O)Nc1nc2ccc(C(F)(F)F)cc2s1	-4.84% (active)
O=C1CCC2(O)[C@@H]3Cc4ccc(O)c5c4[C@]2(CCN3Cc2ccoc2)C1O5 (stereo partly drawn)	116%
C/C(=C\c1cc(C(F)(F)F)nn1CCNC(=O)OC(C)(C)C)[C@@H]1C[C@@H]2O[C@]2(C)CCC[C@H](C)[C@H](O)[C@@H](C)C(=O)C(C)(C)[C@@H](O)CC(=O)O1	53.2%
CC(C)CCC(=O)O[C@H]1CC[C@H]2[C@@H]3CCC4=CC(=O)CC[C@]4(C)[C@H]3CC[C@]12C	107%
ClCCN(CCCl)Cc1ccc(Nc2ccnc3cc(Cl)ccc23)cc1	-59.1% (active)
COc1cc(NC(C)CCCNC2CN3CCC2CC3)c2ncccc2c1 (stereo not drawn)	66.1%
C=CCCCN=C=S	80%
CCN(CC)CCOC(=O)C(OC(C)C)(c1ccccc1)c1ccccc1	98.5%
CCC1(C(C)C)C(=O)NC(=S)NC1=O	94.8%
CC[C@]12C=CCN3CC[C@]4(C(=C(C(=O)OC)C1)Nc1cc(OC)c(OC(C)=O)cc14)[C@@H]32	37.1%
